Screening data from PubChem BioAssay.
Sampled rows, rich in hits. Any-hit rate of the full collection: about 2.4%.
Anthrax LT inh: inhibitors of anthrax lethal toxin internalization | Potency, µM (series often up to 40 µM), for the others: at the top dose activity change, negative = inhibition, actives largely listed as inhibitors | Cells, anthrax lethal toxin internalization, FRET ratio (460/530) | actives 0.67% (n = 70,000); also: % is scaled to controls: 0 for no effect and ±100 for the full control effect; nearly all actives have a fitted effect of over 50% in size
AmpC nodet inh: blocks E. coli AmpC beta-lactamase in absence of detergent. P00811. AmpC nitrocefin hydrolysis, absorbance 480 nm, no detergent. actives 1.8% (n = 71,000). Potency, µM (doses to about 28.7 µM), inactives show at the highest dose activity change, negative = inhibition; also: % of control where 0% means no effect
Target sequence (P00811 whole entry, looked up): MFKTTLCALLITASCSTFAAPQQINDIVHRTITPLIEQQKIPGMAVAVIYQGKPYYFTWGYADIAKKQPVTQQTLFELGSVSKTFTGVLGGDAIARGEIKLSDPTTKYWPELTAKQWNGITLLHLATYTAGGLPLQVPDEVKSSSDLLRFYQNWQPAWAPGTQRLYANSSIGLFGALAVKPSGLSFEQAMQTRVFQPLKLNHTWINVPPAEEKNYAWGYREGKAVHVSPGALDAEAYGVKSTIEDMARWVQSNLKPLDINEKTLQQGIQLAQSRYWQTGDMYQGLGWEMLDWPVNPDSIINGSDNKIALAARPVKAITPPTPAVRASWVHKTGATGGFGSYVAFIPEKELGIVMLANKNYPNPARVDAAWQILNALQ
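AmpC, 20 mM phosphate pH 7.0; 15 min cpd preinc, RT; start with nitrocefin (800 uM stock); A480 kinetic read, 20 s intervals, 4 min. No-enzyme wells = negative control.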
Prx2 Sm inh: Schistosoma mansoni Prx2 inhibition. S. mansoni Prx2 activity coupled to TGR/GSH (TGR is thioredoxin glutathione reductase), NADPH fluorescence loss, qHTS. Potency, µM. actives 0.07% (n = 65,000)
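Enzyme mix: 100 uM NADPH, 25 nM TGR, 700 uM GSH, 50 nM Prx2 in 100 mM phosphate pH 7.4, 10 mM EDTA, 0.01% Tween-20. 15 min RT with compound; NADPH/GSH added, H2O2 starts reaction; NADPH fluorescence read 8 min.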
AmpC det inh: blocks E. coli AmpC beta-lactamase in presence of detergent | P00811 | purified AmpC, nitrocefin hydrolysis with detergent | Potency, µM (doses to about 28.7 µM), inactives show at the top dose activity change, negative = inhibition | actives 0.09% (n = 71,000) | AID 584; active = well fitted curve in the direction sought with a large enough effect; inconclusive = small, poorly fitted or top-dose-only effect; also: % is scaled to controls: 0 for no effect and ±100 for the full control effect
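E. coli AmpC (5.3 nM) in 20 mM phosphate pH 7.0 with 0.01% Triton X-100, preincubated 15 min RT with compound; nitrocefin (2 uL of 800 uM stock) hydrolysis followed by 480 nm absorbance every 20 s over 4 min.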
Starred values were filed as active, the others as inactive; ? = inconclusive; / = not tested or not shown; ! = not confirmed by another sample; [ ] = remark or other dose. Unless noted, calls follow the shape of the full dose curve. Potency is read from the fitted curve at half-maximal effect.

SMILES | Anthrax LT inh | AmpC nodet inh | Prx2 Sm inh | AmpC det inh
CCn1c2ccccc2c2cc(NC(=O)CSc3nnnn3-c3ccccc3)ccc21 | / | 10µM* | >57 | 1%
CC(NC(=O)c1noc2c1CCCCC2)c1ccccc1 (centres undefined) | 9% | 4µM*[single pt active] | >57 | 11%
CN1CCN(C(=O)C2CCN(S(=O)(=O)c3ccc4c(c3)oc(=O)n4C)CC2)CC1 | 2% | 4µM*[single pt active] | >57 | 9%
Cc1c(C(=O)O)c(O)cc2c1C(=O)c1c(O)c([C@@H]3O[C@H](CO)[C@@H](O)[C@H](O)[C@@H]3O)c(O)c(O)c1C2=O | -9% | 51% | >57 | 0%
COc1ccc2c3c1O[C@@H]1C(=O)CC[C@@]4(O)[C@@H](C2)N(CC2CC2)CC[C@]314 | -3% | 12% | >57 | 0%
CC(C)=CCC/C(C)=C/COc1c2ccoc2cc2oc(=O)ccc12 | ? | 13µM* | >57 | 14%
COc1ccc(OC)c(NC(=O)c2cc(-c3cc(Cl)ccc3O)n[nH]2)c1 | / | 10µM* | >57 | -1%
O=C(Cn1c(-c2ccccc2)noc1=O)Nc1ccc(N2CCCCCC2)cc1 | ? | 13µM* | >57 | -2%
COc1cccc(NC(=O)CN2C(=O)COc3ccc(Cl)cc32)c1 | 16µM* | -5% | >57 | 12%
COc1ccc(C2c3sc(=O)[nH]c3SC3C(=O)N(c4ccccc4)C(=O)C32)cc1 (centres undefined) | -16% | 4µM*[single pt active] | >57 | 11%
CCCCNC(=O)Cn1c(=O)n(C)c2ccccc21 | -12% | 4µM*[single pt active] | >57 | 9%
O=C(c1ccc(N2CCCCS2(=O)=O)cc1)N1CCN(c2ccc(N3CCOCC3)nn2)CC1 | -10% | 4µM*[single pt active] | >57 | 12%
Cn1c(C(=O)NC2CC2)cc2c(=O)n(C)c3ccccc3c21 | 3% | 4µM*[single pt active] | >57 | 9%
CS(=O)(=O)Nc1cccc(-c2ccc3ncnc(Nc4ccc(F)cc4)c3c2)c1 | ? | -5% | >57 | 0%
O=C(O)CNC(=O)c1ccc([As](=O)(O)O)cc1 | -16%[8 µM] | -8%[5.75 µM] | >57 | -3%[5.75 µM]
COC(=O)N1CCC2(CCN(C(=O)Nc3cccc(C#N)c3)CC2)CC1 | ? | 7% | >57 | 1%
COC(=O)C1=C(C)NC(C)=C(C(=O)OCCCN2CCC(c3ccccc3)(c3ccccc3)CC2)[C@H]1c1cccc([N+](=O)[O-])c1 | ? | 57% | >57 | 2%
COc1cc(OC)c(NC2c3ccccc3C(=O)N2c2cc(C)ccn2)cc1Cl (centres undefined) | -10% | 82% | >57 | 9%
CCNc1ncc2nc(C)c(=O)n(CCc3ccccc3)c2n1 | -10% | 12% | >57 | -2%
COc1cccc2cc(C(=O)n3ccc(C)n3)c(=O)oc12 | -9% | 10µM* | >57 | 10µM*
Clc1ccc(-c2nnc(N3CCCC3)nn2)cc1 | / | 10µM* | >57 | -20%
C/C=C1\C[C@H](C)[C@](O)(CO)C(=O)OCC2=CCN3CC[C@@H](OC1=O)[C@@H]23 | ? | 4% | >57 | -4%
O=C(NC1CCCc2ccccc21)C1CCC(CNc2c(N3CCOCC3)c(=O)c2=O)CC1 (centres undefined) | ? | 3.2µM*[single pt active] | >57 | 10%
O=C(CCc1ccccc1)N1CCN(CCO)CC1 | -8% | 4µM*[single pt active] | >57 | 11%
FC(F)(F)c1ccccc1-c1nc(NCCN2CCOCC2)c2ccccc2n1 | 8% | 28% | >57 | 12%
SMILES | Anthrax LT inh | AmpC nodet inh | Prx2 Sm inh | AmpC det inh
CN=C1N[C@H](c2ccccc2)N(c2ccccc2)S1 | 25µM* | 10% | >57 | -3%
Cc1ccc(N2C(=O)c3ccccc3C2Nc2ccccc2F)nc1 (centres undefined) | ? | 4µM*[single pt active] | >57 | 10%
O=C(c1ccc(-c2ccccc2)cc1)N1CCN(c2nc3ccccc3o2)CC1 | -9% | 4µM*[single pt active] | >57 | 8%
CN(C)c1ccc(-c2cncnc2NCCN2CCOCC2)cc1 | ? | 48% | ? | 10%
CCCN1CCN(CCCNC(=O)c2cc3c(=O)n(C)c4ccccc4c3n2C)CC1 | 13µM* | 4µM*[single pt active] | >57 | 12%
C[C@@H]1O[C@H](O[C@H]2C[C@@H](O)[C@]3(CO)[C@H]4[C@H](O)C[C@]5(C)[C@@H](C6=CC(=O)OC6)CC[C@@]5(O)[C@H]4CC[C@]3(O)C2)[C@@H](O)[C@H](O)[C@H]1O | ? | -3% | >57 | 1%
Cc1cnc(CNc2ncncc2-c2ccccc2C#N)cn1 | -1% | -13% | >57 | 10%
CN[C@H]1[C@H](C)O[C@@H](O[C@@H]2C/C=C(/C)C/C(C)=C\C=C/CC[C@@H](C)CNC(=O)/C=C\C=C/[C@H]2C)C[C@@H]1O | ? | 17%[5.75 µM] | >57 | -2%[5.75 µM]
CCOC(=O)Cc1csc(-n2sc3ccccc3c2=O)n1 | 3.2µM* | 6% | >57 | 9%
COc1ccccc1S(=O)Cc1ccc(C(=O)NCc2ccccc2Cl)o1 (centres undefined) | ? | 4µM*[single pt active] | >57 | 12%
CC1CCCCN1CCNC(=O)c1cc2c(=O)n(C)c3ccccc3c2n1C (centres undefined) | 2.5µM* | 38% | >57 | 10%
O=C(N/N=C\c1ccccc1O)c1ccccc1O | ? | 16µM* | >57 | -1%
c1ccc(N2CCN(c3ncnc4c3oc3ccccc34)CC2)cc1 | 16µM* | 12% | >57 | 0%
Cc1onc(-c2c(F)cccc2Cl)c1C(=O)N[C@H]1C(=O)N2[C@H]1SC(C)(C)[C@H]2C(=O)O | 4%[3.58 µM] | 0.0016µM* | >26 | 0.002µM*
CC(=O)N1CSCC1C(=O)N1CCN(c2ccc(N3CCOCC3)nn2)CC1 (centres undefined) | 4% | 2µM*[single pt active] | / | 12%
CC(C)=C1CCC(C)CC1=O (centres undefined) | -5% | -2% | / | 7%
C=Cc1ccccc1 | -7% | -6% | / | 14%
COc1ncc2nc(C)c(=O)n(-c3ccccc3)c2n1 | -14% | 10% | >57 | 0%
Cc1ccccc1-c1nc(CS(=O)(=O)CC(=O)NCCN2CCOCC2)c(C)o1 | -12% | 54% | >57 | 6%
Clc1ccc(CSCCc2ccncc2)cc1Cl | -12%[8 µM] | 4%[5.75 µM] | >57 | -2%[5.75 µM]
Cc1cccc(-c2nc(CS(=O)CC(=O)NCC3CCCO3)c(C)o2)c1 (centres undefined) | -5% | 4µM*[single pt active] | >57 | 11%
Cc1cc(C)nc(SCC(=O)c2ccc(O)cc2O)n1 | -3% | 4µM*[single pt active] | >57 | 14%
CN(C)CCn1nnnc1SCC1=C(C(=O)O)N2C(=O)[C@@H](NC(=O)Cc3csc(N)n3)[C@@H]2SC1 | -13%[3.58 µM] | 0%[12.8 µM] | >57 | -4%[12.8 µM]
CC1=CC(C)(C)N(C(=O)CN2C(=O)c3ccccc3C2=O)c2ccccc21 | 6.3µM* | 47% | / | -4%
O=C1c2ccccc2C(Nc2ccc3c(c2)OCCO3)N1Cc1ccc2c(c1)OCO2 (centres undefined) | ? | 4µM*[single pt active] | >57 | 11%
SMILES | Anthrax LT inh | AmpC nodet inh | Prx2 Sm inh | AmpC det inh
CO/N=C(/C(=O)N[C@@H]1C(=O)N2C(C(=O)O)=C(COC(N)=O)CS[C@H]12)c1ccco1 | -6% | 0.01µM* | / | 0.025µM*
CCOC(=O)CNC(=O)C(Cc1ccccc1)NS(=O)(=O)c1ccc2c(c1)CCC(=O)N2 (centres undefined) | 12% | 10% | >57 | 13%
COc1ccc2[nH]cc(CCNc3ccnc(-c4ccc5c(c4)OCO5)n3)c2c1 | ? | 0% | >57 | -2%
CC(C)CN1CCC2(CC1)CCN(C(=O)c1cc(C(F)(F)F)cc(C(F)(F)F)c1)CC2 | -12% | 20% | >57 | -2%
Cc1ccc(S(=O)(=O)C2(C(=O)Nc3cccc(F)c3)CC2)cc1 | -14% | 4µM*[single pt active] | >57 | 11%
CCCNC(=O)CS(=O)Cc1nc(-c2ccccc2C)oc1C (centres undefined) | ? | 4µM*[single pt active] | >57 | 13%
O=c1c(-c2cccc(F)c2)nc2cncnc2n1Cc1ccccc1 | ? | 15% | >57 | -1%
